For 27 molecules, z-score results are on record in PubChem BioAssay.

Values without a mark were called inactive.

The assay in a line: basal S. cerevisiae growth modulation, no modifier, primary screen, OD600, strain BY4716, 24 h, basal condition (AID 1173). The conditions noted are these: OD600, 24 h, higher = more signal, called active from +8 up or from −8 down.
As for `CC=CC1=C(CO)[C@H](O)[C@H]2O[C@H]2[C@H]1O`, the z-score was 0.977. In the case of `COCCNC(=O)OCC1CCCC2(CC(OC(=O)NCCc3ccc(F)cc3)CC(CCC(=O)N[C@@H](C)C(=O)OC)O2)O1` (some centres not stated) it was -0.183. Regarding `CC(C)[C@H](NC(=O)OC(C)(C)C)[C@@H](O)CC(=O)OC(C)(C)C`, the z-score is -0.448.

As for `CCc1cc2c(nc1CC)CCN(CCC(C)=NOC[C@@H](O)COCc1ccco1)C2`, the z-score is -1.12. As to `CCOC(=O)[C@H](Cc1ccccc1)NC(=O)CCC1CC(OC(=O)NCc2ccc3c(c2)OCO3)CC2(CCCC(COC(=O)NCc3ccccc3)O2)O1` (some centres not stated), the z-score is -0.0513. In the case of `C=CCOC(=O)[C@H]1[C@@H]2C(=O)O[C@@H](c3ccccc3)[C@@H](c3ccccc3)N2[C@@H](c2ccc(OCCOC(=O)[C@H]3C[C@H]4C(=O)N[C@@H](Cc5ccccc5)C(=O)N4[C@H]3c3ccc(O)cc3)cc2)[C@]12C(=O)Nc1ccccc12` it was 1.32; in that of `C=CC[C@@H]1C=C[C@H](ON=C2c3cc(OC)ccc3O[C@H](c3cccc(OC)c3)[C@H]2O)[C@@H](CO)O1`, -0.903.

On to `CC(C)(C)N1C(=O)[C@H]2[C@H]3[C@H](O)[C@H](O)CC(=NO[C@@H]4O[C@H](CO)[C@@H](O)[C@H](O)[C@H]4O)[C@@H]3CC[C@H]2C1=O`, for which the z-score is -0.597. In the case of `CC(C)=NOCc1cccc(-c2cc(-c3ccccc3)no2)c1` it was 0.671; in that of `C[C@H]1CC[C@@H](C(=O)O)N[C@@H]1c1ccc(C#CCN(C)C)cc1`, -1.07. In the case of `CO[C@H]1COC(=O)[C@H](C)NC(=O)[C@@H](C)COC(=O)CC=C[C@@H]1C` it was -0.518; in that of `COC(=O)CC=C[C@H](C)[C@H](CO)NS(=O)(=O)c1ccc(C)cc1`, -0.342; in that of `Cc1cc2c(nc1C)CCCN2CC(C)ON=C1[C@H]2CCn3c(=O)n(-c4ccccc4)c(=O)n3[C@H]2[C@H](O)[C@@H]2O[C@H]12` (some centres not stated), -0.286. `CC(C)OC(=O)C=C1C[C@@H](c2ccc(C#N)cc2)O[C@@H](c2ccc(C#N)cc2)O1`: the z-score was -0.709. In the case of `CO[C@H]1COC(=O)[C@H](C)COC(=O)CC=C[C@@H](C)[C@H](OC)COC(=O)CC=C[C@@H]1C` it was -0.754; in that of `CC(CCN1CCc2nc(-c3ccccc3)c(-c3ccccc3)cc2C1)=NO[C@@H](C)c1cn([C@H](CO)Cc2ccccc2)nn1`, -3.25; in that of `COc1ccc([Si](C)(C)[C@@H]2[C@@H](CC(=O)N3CCC[C@H]3CO)O[C@]3(C(=O)N(Cc4cccc(N5CCC5=O)c4)c4ccccc43)[C@H]2C)cc1`, -0.0905.

On to `COc1ccccc1CN1C(=O)c2ccccc2[C@@H](C(=O)NCC(F)(F)F)[C@@H]1c1ccc(CO)cc1`, for which the z-score was 0.403. Turning to `[N-]=[N+]=NCc1ccccc1[C@@H]1OC(c2ccc(OCCCO)cc2)=N[C@]1(Cc1ccccc1)C(=O)N1CCOCC1`, the z-score was -0.833. In the case of `CC(C)(C)OC(=O)CC[C@]1(C(=O)NCc2ccccc2)N=C(c2ccc(OCCCO)cc2)O[C@H]1c1ccccc1` it was 0.69. Consider `CC1CC/C=C\[C@H]2OC34C=CCN(Cn5nnc6ccccc65)C(=O)[C@H]3N(CCO)C(=O)[C@@H]4C2C(=O)O1` (some centres not stated), for which the z-score is -0.895. In the case of `CCOC(=O)CCN1C(=O)[C@H]2[C@H]3[C@H](O)C=CC(=O)[C@@H]3CC[C@H]2C1=O` it was 0.454; in that of `O=C1C[C@@H](O)[C@@H](O)[C@@H]2[C@@H]3C(=O)N(Cc4ccc5c(c4)OCO5)C(=O)[C@@H]3CC[C@@H]12`, 0.189. In the case of `CCN1C(=O)[C@H]2[C@H]3[C@H](O)[C@H](O)CC(=NO[C@@H]4O[C@H](CO)[C@@H](O)[C@H](O)[C@H]4O)[C@@H]3CC[C@H]2C1=O` it was -0.369. In the case of `C#CCCCON=C1C[C@@H](O)[C@@H](O)[C@@H]2[C@@H]3C(=O)N(Cc4ccccc4)C(=O)[C@@H]3CC[C@H]12` it was -1.43; in that of `C[C@@H](c1ccccc1)N1C(=O)[C@H]2[C@H]3[C@H](O)[C@H](O)CC(=NNC(=O)OCc4ccccc4)[C@H]3CC[C@H]2C1=O`, 0.976. Turning to `COC(=O)[C@H](C)NC(=O)CCC1CC(OC(=O)NCc2cccc3ccccc23)CC2(CCCC(COC(=O)NCCc3ccc(Cl)cc3)O2)O1` (some centres not stated), the z-score was -0.0765.
